Reference: article PMC4336329 (PLoS ONE, 2015)
The whole screen tested about 310,000 compounds, of which about 14,000 (4.5%) showed an effect of 50% or more. The effect is printed as a negative number. Many of the other results were omitted from the sample, so strong results are more common in it than they were.

target: human ether-à-go-go-related gene (hERG) potassium channel (human, UniProt Q12809); experiment: primary screen, population patch clamp on CHO cells stably expressing hERG; higher = less effect of the substance
Sequence (Q12809 whole entry, looked up): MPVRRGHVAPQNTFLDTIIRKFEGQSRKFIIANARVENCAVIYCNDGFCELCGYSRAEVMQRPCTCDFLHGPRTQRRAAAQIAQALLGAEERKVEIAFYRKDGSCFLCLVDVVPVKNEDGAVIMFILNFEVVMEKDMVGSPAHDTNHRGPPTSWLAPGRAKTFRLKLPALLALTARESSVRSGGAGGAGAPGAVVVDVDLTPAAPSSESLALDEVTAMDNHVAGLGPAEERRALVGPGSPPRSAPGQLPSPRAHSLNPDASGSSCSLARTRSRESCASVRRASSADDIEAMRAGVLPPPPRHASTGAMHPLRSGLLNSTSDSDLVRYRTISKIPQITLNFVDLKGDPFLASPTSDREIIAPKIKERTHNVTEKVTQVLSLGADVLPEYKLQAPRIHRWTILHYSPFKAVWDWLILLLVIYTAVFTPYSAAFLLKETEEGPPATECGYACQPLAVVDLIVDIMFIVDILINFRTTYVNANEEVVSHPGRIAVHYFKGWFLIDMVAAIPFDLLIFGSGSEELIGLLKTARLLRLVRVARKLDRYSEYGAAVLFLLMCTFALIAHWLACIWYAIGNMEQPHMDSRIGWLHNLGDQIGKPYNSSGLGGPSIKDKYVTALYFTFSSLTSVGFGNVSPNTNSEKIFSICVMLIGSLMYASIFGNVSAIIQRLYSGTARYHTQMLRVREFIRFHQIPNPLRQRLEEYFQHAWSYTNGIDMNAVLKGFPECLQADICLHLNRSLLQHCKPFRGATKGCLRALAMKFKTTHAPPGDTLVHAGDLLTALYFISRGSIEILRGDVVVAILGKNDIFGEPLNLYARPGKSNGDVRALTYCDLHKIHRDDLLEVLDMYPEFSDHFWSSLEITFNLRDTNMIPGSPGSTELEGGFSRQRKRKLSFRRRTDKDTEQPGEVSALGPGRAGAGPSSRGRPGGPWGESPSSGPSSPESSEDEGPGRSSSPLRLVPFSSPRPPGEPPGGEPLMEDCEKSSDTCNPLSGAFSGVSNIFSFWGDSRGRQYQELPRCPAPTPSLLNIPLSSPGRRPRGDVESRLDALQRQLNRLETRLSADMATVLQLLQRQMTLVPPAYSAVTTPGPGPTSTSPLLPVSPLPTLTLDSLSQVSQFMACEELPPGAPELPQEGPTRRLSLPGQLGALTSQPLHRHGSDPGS
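Further: peak tail current of the secondary pulse compared with the same well before compound.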

Row | SMILES | hERG current change (%, negative = inhibition) at 10uM [%]
1 | O=C(CN1CCN(c2cccc(Cl)n2)CC1)N1CC(O)CO1 (stereo not drawn) | 19.6
2 | CC1(C)Cc2cccc(OCC(=O)N3CCN(c4ccccc4F)CC3)c2O1 | -22.4
3 | Br.CCn1c(=N)n(CC(=O)c2cccc([N+](=O)[O-])c2)c2ccccc21 | 12.1
4 | Cc1nn(Cc2ccc(Cl)cc2)c(C)c1NC(=O)c1cc(C(C)C)on1 | 5.88
5 | CCOC(=O)C1CCCN(Cc2cc(=O)oc3cc(C)c(C)cc23)C1 (stereo not drawn) | -19.3
6 | CCCNS(=O)(=O)c1ccc(CCC(=O)N2CCOCC2)cc1 | 3.77
7 | COc1cc2c(c(OC)c1OC)-c1c(cc(OC)c(OC)c1OC)C[C@H](C)[C@H](C)C2 | -71.9
8 | COc1ccccc1-c1cnn2c(N3CCOCC3)cc(C)nc12 | 23.9
9 | CCOC(=O)C1C(=O)NC(c2ccccc2)=NC1c1ccc(O)c(OC)c1 (stereo not drawn) | 9.11
10 | Clc1ccc(OCCCn2ccnc2)c(Br)c1.O=C(O)C(=O)O | -18.6
11 | C=CCNC(=O)CSc1nnc(-c2cccs2)o1 | -0.265
12 | CCCCC(=O)Nc1ccc(C(=O)N2CCN(C)CC2)cc1 | 6.41
13 | O=C(NC1CCN(Cc2ccccc2)CC1)c1cccc(Br)c1 | -63.8
14 | CC(C)Cn1nc(C(=O)Nc2cccc(S(=O)(=O)N3CCCC3)c2)c2ccccc2c1=O | -7.01
15 | COc1ccc(OC)c(S(=O)(=O)Oc2ccc(N)c3ccccc23)c1 | 7.83
16 | C=CCNC(=O)c1ccccc1NC(=O)C1CCN(S(=O)(=O)c2ccc(SC)cc2)CC1 | -70
17 | Cc1cc(OCCN2CCCCCC2)ccc1[N+](=O)[O-].O=C(O)C(=O)O | -46.2
18 | O=C1C2C3c4ccccc4C(c4ccccc43)C2C(=O)N1Cc1ccco1 (stereo not drawn) | 5.12
19 | CN(C)C(CNC(=O)c1ccccc1OCc1ccc(Cl)cc1)c1ccco1 (stereo not drawn) | -60.3
20 | O=C1CCCN1CCCn1cnc2c([nH]c3ccc(F)cc32)c1=O | -42.2
21 | Cl.O=C(CN1CCOCC1)c1ccc(Br)cc1 | 18

Row | SMILES | hERG current change (%, negative = inhibition) at 10uM [%]
22 | CC(=O)NC(CC(=O)Nc1nccs1)c1ccccc1.O=C(O)C(=O)O (stereo not drawn) | 1.49
23 | CC(C)c1cccc(C(C)C)c1NC(=O)CN1C(=O)NC2(CCCC2)C1=O | 14.8
24 | COc1ccc(OC)c(Nc2nc(NCc3ccco3)c3ccccc3n2)c1.Cl | -12.2
25 | O=Cc1cc([N+](=O)[O-])ccc1N1CCN(Cc2ccc3c(c2)OCO3)CC1 | -67.5
26 | NNC(=O)CCN1CCN(C(c2ccccc2)c2ccccc2)CC1 | -7.7
27 | CCOc1ccc(-c2noc(-c3cccnc3)n2)cc1OCC | 13.7
28 | COCCCn1c(C(=O)Nc2ccc3c(c2)OCO3)cc2c(=O)n3ccccc3nc21 | 8.51
29 | Cc1ccc(C)c(CN2CCSCC2)c1 | 17.3
30 | COc1cc(/C=C(\C#N)c2nc3c(s2)CC(C)CC3)ccc1O (stereo not drawn) | 10.1
31 | CCOc1cc(/C=N/n2c(COc3ccccc3)n[nH]c2=S)ccc1O | 24.4
32 | CCCCC1=CC2=CC(=O)C(C)(OC(=O)CC)C(=O)C2=CN1Cc1ccc2c(c1)OCO2 (stereo not drawn) | -55.3
33 | O=C(CCCNC(=O)/C(=C\c1ccccc1F)NC(=O)c1ccccc1)OCc1ccccc1 | -9.13
34 | CC(CS(=O)(=O)c1ccc2c(c1)NC(=O)CS2)C(=O)NCc1ccccc1Cl (stereo not drawn) | -0.823
35 | Cc1cccc(N2C(=O)c3cccc(Oc4ccc(Cl)cc4)c3C2=O)c1 | 4.76
36 | COc1ccc(-c2csc(Nc3cccc(C)n3)n2)cc1C | 5.87
37 | COc1ccc(-n2nc3c(N4CCC(C(=O)N5CCCCCC5)CC4)nnc(C)c3c2C)cc1 | -53.7
38 | COc1ccc(S(=O)(=O)NC(C)C(=O)NCc2ccccn2)cc1Cl (stereo not drawn) | 7.6
39 | NC(=O)Cn1c(=O)n(C2CCCCC2)c(=O)c2c3c(sc21)CCCCC3 | -6.3
40 | CC(=O)N(CCC(Cc1ccccc1)c1ccc2c(c1)OCO2)Cc1ccccc1F (stereo not drawn) | 7.53
41 | O=C1/C(=C\c2ccccc2)C2OCC=C3CN4CCC56c7ccccc7N1C5C2C3CC46 (stereo not drawn) | -53.4
42 | CC(C)C1Cc2c(sc3c2c(=O)n(Cc2ccccc2)c2nncn32)CO1 (stereo not drawn) | -11
